Laboratory results from PubChem BioAssay (NCI).
Compounds without any hit were thinned out: in the full panel of roughly 79,000, 15% have a hit. Unmarked numbers belong to inactive results. Active and inactive are the calls of the source. Rule as the data show it: active = growth inhibition above about 70%; inactive = the rest.

Experiments:
[1] = NCI Yeast Anticancer Drug Screen. Data for the rad50 strain (AID 155);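 also: 0% = growth of vehicle-only cultures of the same strain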; settings: S. cerevisiae rad50 strain growth inhibition, hits give high values
Summary of the method: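 Vehicle-treated cultures provide the reference for the growth inhibition reported for compound-exposed, repair-deficient yeast.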

[2] = NCI Yeast Anticancer Drug Screen. Data for the mec2-1 strain (AID 157); settings: S. cerevisiae mec2-1 strain, hits give high values
Summary of the method: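 Readout is yeast growth inhibition, normalised to vehicle-treated controls, in the mec2-1 strain exposed to compound.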

[3] = NCI Yeast Anticancer Drug Screen. Data for the sgs1 mgt1 strain (AID 161);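 also: 0% = growth of cultures given vehicle only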; settings: S. cerevisiae sgs1 mgt1 strain, hits give high values
Summary of the method: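 Percent growth inhibition was derived by comparing compound-exposed mutant yeast with vehicle-exposed cultures. The strain carries alterations in DNA damage repair.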

[4] = NCI Yeast Anticancer Drug Screen. Data for the cln2 rad14 strain (AID 165);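 also: 0% = growth equal to vehicle treated cultures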; settings: S. cerevisiae cln2 rad14 strain, hits give high values
Summary of the method: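 Relative to vehicle controls, growth inhibition of compound-treated cln2 rad14 yeast was recorded.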

[5] = NCI Yeast Anticancer Drug Screen. Data for the bub3 strain (AID 167); settings: S. cerevisiae bub3 mutant strain, hits give high values
Summary of the method: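 Mutant yeast screening strain plus compound; vehicle-treated cultures serve as the 0% inhibition reference.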

[6] = NCI Yeast Anticancer Drug Screen. Data for the mlh1 rad18 strain (AID 175); settings: S. cerevisiae mlh1 rad18 strain growth inhibition, hits give high values
Summary of the method: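 Test agents were incubated with a yeast strain of defined genotype (DNA damage repair defect). Inhibition of growth was derived by comparison with vehicle-exposed cultures.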

[7] = at 5.0 µM (retest, dose inferred, filed as 0.5)
[8] = at 50.0 µM (retest, dose inferred, filed as 5.0)

SMILES | growth inhibition [1, 7] | growth inhibition [1, 8] | growth inhibition ([1]; at 50.0 µM) | growth inhibition [2, 7] | growth inhibition [2, 8] | growth inhibition ([2]; at 50.0 µM) | growth inhibition [3, 7] | growth inhibition [3, 8] | growth inhibition ([3]; at 50.0 µM) | growth inhibition [4, 7] | growth inhibition [4, 8] | growth inhibition ([4]; at 50.0 µM) | growth inhibition [5, 7] | growth inhibition [5, 8] | growth inhibition ([5]; at 50.0 µM) | growth inhibition [6, 7] | growth inhibition [6, 8] | growth inhibition ([6]; at 50.0 µM)
CN(Cc1cc(C(C)(C)C)cc(Br)c1O)Cc1cc(C(C)(C)C)cc(Br)c1O | 2% | 24% | 72% (active) | -2% | 91% (active) | 86.2% (active) | -9% | 64% | 58.8% | -11% | 87% (active) | 89.5% (active) | -11% | 71% (active) | 81.3% (active) | -8% | 84% (active) | 61.1%
COc1ccc(C2SC(N)=Nc3c2c(C)nn3C(=O)c2ccccc2O)cc1OC (configuration not stated) | -9% | 74% (active) | 53.3% | -15% | 81% (active) | 35.2% | -8% | 70% (active) | 75.3% (active) | -20% | 24% | -19% | -19% | 31% | 74.3% (active) | 1% | 91% (active) | 65.5%
CCOC(=O)c1ccc(O)c(OC)c1 | -2% | 10% | 2% | 7% | 3% | 1.5% | 3% | 2% | -18.6% | -5% | 5% | -13.8% | 61% | 93% (active) | 90.2% (active) | -3% | 0% | -7.1%
O=C(Nc1ccc(F)c(Cl)c1)Oc1ccc(Br)cc1Br | 10% | 52% | 38.1% | 5% | 50% | 56.8% | -2% | 66% | 65.8% | -5% | 6% | 11.3% | -2% | 11% | 15.5% | -3% | 80% (active) | 89.5% (active)
CCOc1ccnc2c(C)c3c([nH]c4ccccc43)c(C)c12 | 50% | 99% (active) | 99.2% (active) | 23% | 99% (active) | 99.5% (active) | 29% | 52% | 99.2% (active) | 14% | 97% (active) | 99% (active) | 11% | 99% (active) | 99.3% (active) | 16% | 99% (active) | 99.3% (active)
Cc1nnc2nc3c(nn12)c1ccccc1n3C | -155% | -54% | 46.3% | -49% | -33% | 31.8% | -65% | -46% | 15.8% | -60% | -44% | 75.8% (active) | -64% | -57% | -0.35% | -146% | -77% | 5.45%
CN(C)CCN(C)N=Nc1c(-c2ccc(Cl)cc2)n[nH]c1C(F)(F)F | 98% (active) | 99% (active) | 98.8% (active) | 99% (active) | 99% (active) | 99.7% (active) | 99% (active) | 99% (active) | 99.4% (active) | 99% (active) | 99% (active) | 99.3% (active) | 99% (active) | 99% (active) | 96% (active) | 99% (active) | 99% (active) | 99.5% (active)
CC(CCN)(CCN)[N+](=O)[O-] | 16% | 18% | 8.3% | -1% | -27% | 15.8% | -4% | 27% | -13.6% | -25% | -2% | 46.3% | -5% | -1% | 6.9% | 4% | 9% | 15.4%
OC1c2cc(Cl)cc(Cl)c2OC2(N3CCCC3)CCCCC12 (configuration not stated) | 62% | 94% (active) | 81.5% (active) | 37% | 87% (active) | 46.1% | 44% | 87% (active) | 82% (active) | 34% | 47% | 19.1% | 51% | 96% (active) | 73.3% (active) | 61% | 96% (active) | 73.6% (active)
Cc1cc2c(c(C(N)=O)c1C)-c1cccc(F)c1C2=O | 4% | 47% | 77.4% (active) | 4% | 20% | 7.15% | 20% | 20% | 37.6% | -1% | 14% | 75.5% (active) | 2% | 32% | 16% | 1% | 32% | 90.5% (active)
CCOC(=O)/N=C(\N)SCc1ccccc1 | 21% | 3% | 10.9% | -4% | -6% | 1.05% | 13% | -8% | -12.8% | -7% | -8% | -6.25% | 0% | -7% | 49.5% | -3% | -2% | -5.95%
COc1ccccc1C(c1cc2c(cc1O)OCO2)N1CCOCC1 (configuration not stated) | -15% | 97% (active) | 99% (active) | -20% | 98% (active) | 98.6% (active) | -8% | 98% (active) | 85.3% (active) | -12% | 51% | 77.4% (active) | 15% | 99% (active) | 31.9% | 6% | 98% (active) | 42.4%
CCCCc1c2c(nc3c1CCC/C3=C\c1ccccc1)C(=O)C(CN(C)C)CC2 (configuration not stated) | 16% | 96% (active) | 86.3% (active) | 10% | 97% (active) | 89.1% (active) | 29% | 97% (active) | 86.5% (active) | 11% | 96% (active) | 86.8% (active) | 13% | 95% (active) | 84.5% (active) | 11% | 96% (active) | 84.5% (active)
CC(C)CCCC(C)C1CCC2C3C=CC4=CCCCC4(C)C3CCC12C (configuration not stated) | -18% | 95% (active) | 97.6% (active) | 3% | 98% (active) | 94.8% (active) | -8% | 96% (active) | 8.35% | -5% | 94% (active) | 93% (active) | -4% | 93% (active) | 91.2% (active) | 31% | 98% (active) | 98.1% (active)
C=Cc1cc(=O)oc2cc(OC)ccc12 | 20% | 98% (active) | 71.4% (active) | 22% | 99% (active) | 86.2% (active) | 22% | 98% (active) | 61.2% | 14% | 99% (active) | 72.2% (active) | 14% | 98% (active) | 93.2% (active) | 30% | 98% (active) | 93.8% (active)
C[n+]1c(/C=C\c2ccccc2)sc2ccccc21 | 23% | 89% (active) | 82.8% (active) | 21% | 90% (active) | 82.3% (active) | 33% | 93% (active) | 88.7% (active) | 19% | 83% (active) | 74.8% (active) | 7% | 86% (active) | 76.9% (active) | 15% | 81% (active) | 87% (active)
CC(=O)Nc1c(Cl)ccc2c1Cc1cc([N+](=O)[O-])ccc1-2 | 19% | 92% (active) | 91% (active) | 2% | 19% | 45.8% | 6% | -39% | 49.5% | -3% | 44% | 47.9% | -7% | 10% | 10.7% | -9% | 66% | 90.8% (active)
CCCCCCCCCCCCNCCNCCN | 99% (active) | 95% (active) | 86.7% (active) | 99% (active) | 100% (active) | 89.7% (active) | 25% | 96% (active) | 91% (active) | 84% (active) | 97% (active) | 85.6% (active) | 61% | 96% (active) | 89% (active) | 100% (active) | 100% (active) | 86.6% (active)
O=C(O)C(S(=O)(=O)O)S(=O)(=O)O | 99% (active) | 99% (active) | 99.2% (active) | 54% | 99% (active) | 99.4% (active) | 100% (active) | 99% (active) | 99.1% (active) | 100% (active) | 99% (active) | 99.3% (active) | 99% (active) | 99% (active) | 98.4% (active) | 99% (active) | 99% (active) | 99.3% (active)
